According to PubChem BioAssay (NCI):
Compounds without any hit were thinned out: in the full panel of roughly 83,000, 20% have a hit.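 Method: cells in 96-well plates; compound added at one concentration; 48 h incubation; percent growth measured; values under 10 scored active.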 Active and inactive are the calls of the source.

system: MDA-MB-468 breast; experiment: NCI-60 one-dose screen, 48 h (100 = growth as untreated, 0 = no growth, -100 = all killed); conditions: 10 µM unless noted

| Structure (SMILES) | growth |
| --- | --- |
| COc1ccc(C2OC(N)=C(O)C2=O)cc1OC (centres undefined) | 109% (inactive) |
| COc1cccc(C2C(C#N)=C(N)Oc3cc(N)ccc32)c1 (centres undefined) | -22.2% (active) |
| CCOC(=O)C(C)(CSSCC(C)(NC(=O)c1ccc2ccccc2c1)C(=O)OCC)NC(=O)c1ccc2ccccc2c1 (centres undefined) | 109% (inactive) |
| Cc1nc([N+](=O)[O-])c(Sc2nncc(-c3ccccc3)n2)n1C | 29.5% (inactive) |
| CS(=O)(=O)c1ccc(-c2cc3c(oc2=O)-c2ccccc2OC3O)cc1 (centres undefined) | 91.6% (inactive) |
| CCN(CC)CCNc1ncnc2c1cnn2-c1ccc(Cl)cc1 | 57.6% (inactive) |
| CC(=O)NCNC(C)=O | 103% (inactive) |
| c1ccc2nc(-c3ccc4ccccc4n3)ccc2c1 | 78.9% (inactive) |
| Cc1ccc(C(=O)N(CCCN)[C@@H](c2nc3cc(Cl)ccc3c(=O)n2Cc2ccccc2)C(C)C)cc1 | -84.4% (active) |
| COCCn1cc(-c2nc(-c3cccnc3)cs2)c2cc(F)ccc21 | 100% (inactive) |
| Cn1c(=O)c2[nH]c(SCC(=O)Nc3ccc(C(=O)/C=C/c4ccccc4Cl)cc3)nc2n(C)c1=O | 76.4% (inactive) |
| c1ccc2c(c1)Cc1ccccc1N2CCN1CCCCC1 | 99.4% (inactive) |
| CCOC(=O)c1c[nH]c2cc(OCC3CC3)c(OCC3CC3)cc2c1=O | 107% (inactive) |
| C[N+](C)(CCOC(c1ccccc1)c1ccccc1)CC(=O)OCc1ccccc1 | 100% (inactive) |
| CC(CN)[C@@H]1CC[C@]2(CO)CC[C@]3(C)[C@H](CC[C@@H]4[C@@]5(C)CCC(N)C(C)(C)[C@@H]5CC[C@]43C)[C@@H]12 (some centres undefined) | 6.19% (active) |
| CC1=C[C@H]2c3c(c(O)c(O)c4oc(-c5ccccc5)cc(=O)c34)[C@H](c3cc(O)c(O)c4oc(-c5ccccc5)cc(=O)c34)[C@H]2C(C)(C)C1 | 14.2% (inactive) |
| Cc1ccc(S(=O)(=O)C2=C3C(=C(c4ccccc4)c4ccccc43)CN(S(=O)(=O)c3ccc(C)cc3)C2)cc1 | 51% (inactive) |
| CCOc1ccccc1NC1=C(Cl)C(=O)c2nc(C)ccc2C1=O | -90.7% (active) |
| CC(=O)N(C(C)=O)c1ccc(C)cc1 | 98.9% (inactive) |
| O=C(Cc1ccc(/C=C/C(=O)c2ncc[nH]2)cc1)Nc1ccc(C(F)(F)F)cc1 | 15.1% (inactive) |

| Structure (SMILES) | growth |
| --- | --- |
| O=C(CCCCCCc1nc2ccc(Br)cc2[nH]1)NO | -1.04% (active) |
| COC(=O)CCC/C=C\C[C@H]1C=CC(=O)/C1=C/C[C@@H](O)CCc1cccc(C(F)(F)F)c1 | -14.5% (active) |
| COc1cc2nccc(Oc3ccc(NC(=O)C4(C(=O)Nc5ccc(F)cc5)CC4)cc3)c2cc1OC | 33.6% (inactive) |
| COc1cc(Cc2cc(-c3ccc(Cl)cc3)n[nH]c2=O)ccc1O | 73.9% (inactive) |
| CSCCC(C(=O)O)N1C(=O)/C(=C/c2ccc(O)c(O)c2)SC1=S (centres undefined) | 100% (inactive) |
| COc1ccc(-c2nc3sc4c(c3c(=O)[nH]2)CCCCCC4)cc1 | 98.5% (inactive) |
| O=C(N=Nc1c(O)[nH]c2ccccc12)Nc1ccc(F)cc1 | 103% (inactive) |
| CC(C)(C)OC(=O)NCCc1ccc(N)cc1 | 94.3% (inactive) |
| COc1ccc(CNc2nccnn2)cc1 | 88% (inactive) |
| Cc1ccc(Cl)cc1Nc1nc(C(F)(F)F)ccc1C(=O)N/N=C/c1c(Cl)cccc1Cl | -13.1% (active) |
| CCOC(=O)/C(F)=C/C1CC1C1CCCCC1 (centres undefined) | 96.9% (inactive) |
| COc1ccc(S(=O)(=O)N2CCCCCC2)cc1NC(=O)c1[nH]c(C)c2c1CCCCC2=O | 4% (active) |
| Cc1ccc(C)c2c1SC1=NNC(Oc3ccc(Cl)cc3)=C(C#N)C(=N)N12 | 118% (inactive) |
| O=C(NNC(=O)c1ccc(-n2cc(-c3ccccc3)nn2)cc1)Nc1ccccc1 | 109% (inactive) |
| COc1cc2c(=O)n(CCCN(C)C)c3c4cc[nH]c4ncc3c2cc1OC | 81.5% (inactive) |
| COc1c(-c2cc(-c3ccc(C)o3)[nH]c(=O)n2)c(O)cc2occc12 | 25.8% (inactive) |
| O=[N+]([O-])c1ccc(S(=O)(=O)N2CCN(c3ccnc4cc(Cl)ccc34)CC2)c([N+](=O)[O-])c1 | 82.7% (inactive) |
| CC12O[C@H](C[C@@H](O)[C@H]1O)n1c3ccccc3c3c4c(c5c6ccccc6n2c5c31)C(=O)N(CCCN)C4=O | 17.1% (inactive) |
| CCC(CO)Nc1nc2ccc(Cl)cc2c2ccccc12 (centres undefined) | 33% (inactive) |
